Reference: PubChem BioAssay
“And” between values parts separate entries of the source, which are not always exact repeats. Equal values may be shown once. Inconclusive results are not listed. For part of these data: Measured potencies and affinities stand elsewhere. The source made the active and inactive calls.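 How the source made its calls, unless noted: active means compounds killing one labelled cell type while sparing the other, by normalised counts and ratio limits, not self-fluorescent; inactive means the rest.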

Columns and labels:
[1] = differential killing of epithelial or mesenchymal cells, primary screen, imaging, PC-3E GFP, TEM4-18 mCherry, co-culture (AID 1345086); details: imaging cell counts, at 1 µM; for red/green cell ratio (normalised): actives lie on both sides, counts scaled to control wells, 1 = unselective;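 on all read-outs here: cells exposed to compound for 72 h before imaging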;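 on red/green cell ratio (normalised): normalised mesenchymal count divided by normalised epithelial count so high means epithelial killing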
[2] = polyglutamine-triggered caspase-3 activation inhibitors, cell-based (AID 1583); details: polyglutamine-induced caspase-3 activation, cell assay; stronger effect = higher value;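 tested at 10 µM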
[3] = suppressors of polyQ aggregation in yeast, 75Q-TubU reporter (AID 1593); details: Yeast 75Q polyglutamine aggregation reporter
[4] = rescue of polyQ-huntingtin neuronal dysfunction in worms, whole organism, C. elegans mechanosensory neurons, N-terminal huntingtin (AID 1599); details: touch response, stronger effect = higher value
[5] = inhibitors of mitochondrial cytochrome c release, biochemical, purified mitochondria (AID 1603); details: stronger effect = lower value;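 further: mouse liver mitochondria challenged with calcium chloride; signal normalized to the plate average as 100%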
[6] = inhibitors of polyQ protein aggregation (AID 1604); details: polyglutamine-induced protein aggregation inhibition assay; stronger effect = higher value; tested at 2.5 µM
[7] = enhancers of glutamate uptake in motor neurons, MN-1 cell line (AID 1612); details: MN-1 motor neuron cells, stronger effect = higher value;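 further: tested at 1 µM final; 0% = mean of DMSO vehicle wells on each plate; positive means more glutamate uptake than control and negative means less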
[8] = suppressors of polyglutamine aggregation in yeast, 75Q-TubH (AID 1616); details: S. cerevisiae 75Q-TubH polyglutamine aggregation suppression; stronger effect = higher value
[9] = circadian clock period modulators, cell-based, LOPAC library, luminescence reporter (AID 2774; call rule not given here;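 further: values are relative to mean of DMSO wells on each plate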); details: circadian reporter cells, at 7 µM, actives lie on both sides
[10] = liver-stage malaria parasite growth inhibition, primary screen, cell-based, HepG2, luciferase luminescence, HepG2 viability (AID 624349; in the data active means parasite load remaining mostly below about 12%, no sharp cut-off; inactive means mostly above about 10%;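 further: 100% = mean of DMSO negative control wells on the same plate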); details: P. berghei liver stage in HepG2, luciferase luminescence, concentration not given here; parasite load remaining: stronger effect = lower value; viability: measured here: HepG2 viability without parasites
[11] = tested on: Hepatitis C virus NS3 helicase; test: HCV NS3 helicase inhibitors, primary screen, biochemical, fluorescence polarization, LOPAC1280 library (AID 687035; in the data active means inhibition above about 37%); details: Purified HCV NS3 helicase, Cy5-dT15 ssDNA binding fluorescence polarization; stronger effect = higher value; concentration not given here
[12] = Cy5 fluorescence quenching or enhancement artefacts, artefact control for HCV NS3 helicase inhibitor project, biochemical, LOPAC1280 (AID 687037; call rule not given here); details: Cy5-DNA-NS3h complex fluorescence interference counterscreen
[13] = tested on: Aerobactin synthetase IucA (Klebsiella pneumoniae); test: IucA aerobactin synthetase inhibitors, biochemical, Tocris library, absorbance (AID 1345561; call rule not given here;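 further: 100% = enzyme without compound and 0% = no enzyme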); details: purified IucA enzyme assay, absorbance (OD) read-out; stronger effect = lower value;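 tested at 8 µM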
[14] = growth inhibition of DIPG glioma cells, dose response, cell-based, SU-DIPG-XVII, MIPE5.0, CellTiter-Glo, qHTS (AID 1347060; cut-off not given, nearly all actives have AC50 up to about 26 µM;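 on AC50: cells exposed to compound for 48 hours before viability readout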); details: SU-DIPG-XVII viability, CellTiter-Glo ATP luminescence
[15] = growth inhibition of DIPG glioma cells, dose response, cell-based, SU-DIPG-XIII, MIPE4.0, CellTiter-Glo, qHTS (AID 1347061; cut-off not given, nearly all actives have AC50 up to about 37 µM;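 further: cells exposed to compound for 48 hours before readout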); details: SU-DIPG-XIII viability, CellTiter-Glo ATP luminescence
[16] = growth inhibition of DIPG glioma cells, dose response, cell-based, JHH-DIPG-1, MIPE4.0, CellTiter-Glo, qHTS (AID 1347062; cut-off not given, nearly all actives have AC50 up to about 27 µM); details: JHH-DIPG-1 viability, CellTiter-Glo ATP luminescence
[17] = growth inhibition of DIPG glioma cells, dose response, cell-based, SU-DIPG-IV, MIPE4.0, CellTiter-Glo, qHTS (AID 1347063; cut-off not given, nearly all actives have AC50 up to about 30 µM;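 further: compound exposure lasted 48 hours before the viability readout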); details: SU-DIPG-IV viability, CellTiter-Glo ATP luminescence
[18] = growth inhibition of DIPG glioma cells, dose response, cell-based, SU-DIPG-XIII, MIPE5.0, CellTiter-Glo, qHTS (AID 1347064; cut-off not given, nearly all actives have AC50 up to about 23 µM); details: SU-DIPG-XIII viability, CellTiter-Glo ATP luminescence
[19] = viability loss in pontine glioma line – cell-based, SU-DIPG-XXV, MIPE5.0, CellTiter-Glo, qHTS, dose response (AID 1347065; cut-off not given, nearly all actives have AC50 up to about 26 µM;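 further: cells exposed to compound for 48 hours before ATP readout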); details: CellTiter-Glo ATP luminescence
[20] = SU-DIPG-VI glioma cell viability, MIPE4.0 library, CellTiter-Glo luminescence, qHTS (AID 1347066; cut-off not given, nearly all actives have AC50 up to about 30 µM;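 further: cells exposed to compound for 48 hours before readout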); details: CellTiter-Glo ATP luminescence
[21] = sensitizers of A549 cells to miR-34 induction, primary screen, imaging, A549 dox-inducible miR-34, nuclei and caspase counts (AID 1347080;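 active means compounds whose cell count with miR-34 switched on is under 0.7 times the count with it off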); details: A549 miR-34 inducible, Hoechst nuclei count, 48 h
[22] = modifiers of HSF1 nuclear foci, imaging, Selleck Cancer Library (AID 1347162; in the data active means plate-normalised HSF1 focus index below about 0.46); details: human cells, at 10 µM; SSMD: measured here: HSF1 foci SSMD mean; cell count: measured here: cell number; plate-normalised HSF1 focus index: stronger effect = lower value
[23] = viability rescue of complex I mutant cybrids, primary screen, cell-based, galactose medium, ATP luminescence (AID 1645843;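 active means z-score of at least 1.8 in each of two replicates, scored against plate mean and spread of sample wells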;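 further: positive z means more ATP and so rescue of galactose-driven cybrid death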); details: complex I mutant cybrid cells, 72 h, stronger effect = higher value
[24] = hESC survival regulators, cell-based (AID 493140; call rule not given here;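 further: cells exposed to compounds for four days before counting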); details: human embryonic stem cell survival screen; stronger effect = higher value
[25] = JHH-DIPG-1 glioma cell viability, MIPE5.0 library, CellTiter-Glo luminescence, qHTS (AID 1347067; cut-off not given, nearly all actives have AC50 up to about 26 µM;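 further: cells exposed to compound for 48 hours before readout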); details: JHH-DIPG-1 glioma viability, CellTiter-Glo ATP luminescence
[26] = SU-DIPG-XXV glioma cell viability, MIPE5.0 library, qHTS (AID 1347068; cut-off not given, nearly all actives have IC50 up to about 30 µM)
[27] = survival rescue of mitochondrial mutant cells in low glucose, primary screen, MELAS cybrids, Rieske KO mouse fibroblasts, CellTiter-Glo (AID 1508586;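 active means mean z-score across replicates of 1.96 or higher in either the MELAS or the Rieske mutant cell line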;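 further: z relative to plate mean and SD of compound and empty wells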)
[28] = measured here: epithelial PC-3E GFP cell survival
[29] = measured here: mesenchymal TEM4-18 mCherry cell survival
[30] = stronger effect = lower value, cell number ratio, induced over uninduced
[31] = measured here: relative caspase fold change +Dox/-Dox
[32] = measured here: total cells with miR-34 induction, stronger effect = lower value
[33] = measured here: total cells without miR-34 induction

For `COc1cc2c(cc1OC)Cc1cc(OC)c(OC)cc1Cc1cc(OC)c(OC)cc1C2`, the red/green cell ratio (normalised) [1] was 1.03 (inactive), the normalised cell number [1, 28] was 1.01 and the normalised cell number [1, 29] was 1.04.

For `C[C@H]1C[C@H]2O[C@@H]2/C=C\C=C\C(=O)Cc2c(Cl)c(O)cc(O)c2C(=O)O1`, the red/green cell ratio (normalised) [1] was 0.97 (inactive), the normalised cell number [1, 28] was 0.89 and the normalised cell number [1, 29] was 0.87.

For `CC/C=C1C=C(/C=C/CO)C(=O)O/1`, the red/green cell ratio (normalised) [1] was 1.01 (inactive), the normalised cell number [1, 28] was 1.05 and the normalised cell number [1, 29] was 1.06.

With `CC1CCC2(OC1)OC1CC3C4CCC5C[C@@H](O)CCC5(C)C4=CCC3(C)C1[C@@H]2C` (some centres not stated) the red/green cell ratio (normalised) [1] was 0.87 (inactive), the normalised cell number [1, 28] was 1.08 and the normalised cell number [1, 29] was 0.94.

With `O=C(Nc1ccc(Cl)cc1)Nc1ccc(CO)cc1` the red/green cell ratio (normalised) [1] was 0.86 (inactive), the normalised cell number [1, 28] was 1.29 and the normalised cell number [1, 29] was 1.11.

In the case of `NC(=O)c1c(Cl)nc(Cl)c2ccccc12`, the red/green cell ratio (normalised) [1] is reported as 1.12 (inactive), the normalised cell number [1, 28] is reported as 0.92 and the normalised cell number [1, 29] is reported as 1.03.

With `CC(=O)O[C@H]1C(=O)[C@@]2(C)C([C@H](OC(=O)c3ccccc3)[C@]3(O)C[C@H](OC(=O)[C@H](O)[C@@H](NC(=O)c4ccccc4)c4ccccc4)C(C)=C1C3(C)C)[C@]1(OC(C)=O)CO[C@@H]1C[C@@H]2O` (some centres not stated) the inhibition [2] was 28.3%, the score [3] was 1.98 and the rescue above control [4] was 5.24. The cytochrome c release ratio [5] was 1.41, the inhibition of aggregation [6] was 69% and the glutamate uptake change [7] was -2.18%. For the same compound, the aggregation suppression score [8] was 1.25, the period change [9] was 0.575 h (inactive) and the parasite load remaining [10] was 178% (inactive) and 65.8% (inactive). The viability [10] was 87.4% and 98%, the inhibition [11] was -1% (inactive) and the fluorescence ratio (interference) [12] was 0.9 (inactive). The red/green cell ratio (normalised) [1] was 0.49 (inactive), the normalised cell number [1, 28] was 0.23 and the normalised cell number [1, 29] was 0.11. The remaining activity [13] was 121% (inactive), the AC50 [14] was 5.9 nM (active) and the outcome [15] was “inactive”. The outcome [16] was “inactive”, the outcome [17] was “inactive” and the outcome [18] was “inactive”. The AC50 [19] was 7.42 nM (active), the outcome [20] was “inactive” and the fold change [21, 30] was 1.16 (inactive) and 1.14 (inactive). The fold change [21, 31] was 0.394 and 2.19, the cell count [21, 32] was 2700 and 2090 and the cell count [21, 33] was 2330 and 1830. For the same compound, the SSMD [22] was 5.16, the cell count [22] was 6910 and the plate-normalised HSF1 focus index [22] was 1.32 (inactive). For the same compound, the z-score [23] was 0.865 (inactive).

With `CC1(C)C2CCC1(C)C(O)C2` (configuration not stated) the red/green cell ratio (normalised) [1] was 1.2 (inactive), the normalised cell number [1, 28] was 0.75 and the normalised cell number [1, 29] was 0.9.

In the case of `O=c1c(O)c(-c2ccc(O)cc2)oc2cc(O)cc(O)c12`, the survival [24] is reported as 7.5 (inactive), the parasite load remaining [10] is reported as 80.6% (inactive) and the viability [10] is reported as 69.5%. For the same compound, the red/green cell ratio (normalised) [1] was 1 (inactive), the normalised cell number [1, 28] was 1.03 and the normalised cell number [1, 29] was 1.03. The remaining activity [13] was 107% (inactive), the outcome [14] was “inactive” and the outcome [15] was “inactive”. For the same compound, the outcome [19] was “inactive”, the outcome [20] was “inactive” and the outcome [25] was “inactive”. For the same compound, the outcome [26] was “inactive”, the fold change [21, 30] was 0.974 (inactive) and 0.869 (inactive) and 0.836 (inactive) and the fold change [21, 31] was 0.804 and 0.921 and 1.47. The cell count [21, 32] was 9050 and 8750 and 6630, the cell count [21, 33] was 9290 and 10100 and 7930 and the z-score ([27]; MELAS cybrid survival, CellTiter-Glo 48 h, stronger effect = higher value) was -0.357 (inactive). For the same compound, the z-score ([27]; Rieske KO mouse fibroblast survival, CellTiter-Glo 72 h) was 0.291 and the z-score [23] was -0.765 (inactive).
